Compounds without any hit were thinned out: in the full panel of roughly 83,000, 20% have a hit.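 Assay: single dose, 48 h. Readout: percent growth (0 = no net growth; negative = cell death). Active: <10.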 A number with no mark means an inactive call. Calls of active or inactive are those of the source.

The text below walks through data of PubChem BioAssay (NCI).

Assay in all cases: NCI-60 one-dose screen, 48 h (100 = growth as untreated, 0 = no growth, -100 = all killed)
Holding throughout (conditions): 10 µM unless noted

Assay [1] concerns DU-145 prostate.
For assay [2], the system named is K-562 leukemia.
Assay [3] has as its system MALME-3M melanoma.
Assay [4] relates to MDA-MB-231 breast.
The test system of assay [5] is RXF 393 renal.
Assay [6] has as its system SF-268 CNS.
In assay [7] the test system is SF-295 CNS.
The subject of assay [8] is SF-539 CNS.
The test system of assay [9] is UACC-257 melanoma.
Assay [10] deals with M14 melanoma.
Assay [11] deals with HCT-15 colon.
For assay [12], the system named is HT29 colon.
The subject of assay [13] is SNB-75 CNS.
Assay [14] has as its system SNB-19 CNS.
In assay [15] the test system is U251 CNS.
In assay [16] the test system is PC-3 prostate.
The subject of assay [17] is SK-MEL-5 melanoma.
Assay [18] deals with UACC-62 melanoma.
Assay [19] concerns LOX IMVI melanoma.
Assay [20] concerns SK-MEL-28 melanoma.

Turning to `Cc1nnc(NC(=O)c2nc(S(=O)(=O)Cc3ccc(F)cc3)ncc2Cl)s1`, the growth is 88.2% in assay [1]; -23.8% (active) in assay [2]; -12.9% (active) in [3]; 66% in assay [4]; 87.3% in [5]; 90.5% in [6]. Also, the growth in [7] was 99.5%; in assay [8], 83.8%; in assay [9] it was 40.6%; in assay [10] it was 83.8%; in [11] it was 11.1%; in assay [12], 23.8%. The growth in assay [13] is 79.3%; in [14] it was 92.8%; in assay [15] it was 62.2%; in assay [16] it was 71.4%; in assay [17], 98.9%; in [18], 19.8%. Moreover, the growth in [19] is 13.6%; in assay [20], 50.5%.
As to `CCn1c(=S)[nH]c2c(=O)n(C)c(=O)n(C)c21`, the growth in assay [1] is 111%; in [2], 105%; in [3], 99.6%; in assay [4], 115%; in assay [5] it was 106%; in assay [6], 114%. The growth in assay [7] was 104%; in [8] it was 95.3%; in [9], 92%; in [10], 95.5%; in assay [11] it was 101%; in [12], 112%. In addition, the growth in assay [13] was 96.2%; in [14] it was 100%; in assay [15] it was 95.9%; in [16], 100%; in assay [17] it was 106%; in assay [18] it was 116%. Besides, the growth in [19] is 98.8%; in assay [20] it was 109%.
As to `CC(=O)OC[C@]12CCC(C)(C)C[C@H]1[C@@]1(O)[C@H](O)C[C@@H]3[C@@]4(C)CCCNC(C)(C)[C@@H]4CC[C@@]3(C)[C@]1(C)CC2`, the growth in [1] was 111%; in [2], 106%; in assay [3], 106%; in assay [4], 103%; in [5], 117%; in assay [6] it was 106%. Moreover, the growth in [7] is 102%; in assay [8], 103%; in assay [9], 101%; in assay [10] it was 92.4%; in [11], 111%; in assay [12], 109%. Moreover, the growth in [13] is 115%; in [14] it was 97.4%; in assay [15] it was 107%; in assay [16], 102%; in assay [17], 99.9%; in assay [18], 105%. The growth was 106% in assay [19] and 108% in assay [20].
Regarding `COc1cc(-c2csc(NC(=O)c3cc(-n4cnc(C)c4)cc(C(F)(F)F)c3)n2)cc(OC)c1OC`, the growth is 56.4% in assay [1]; 26.8% in assay [2]; 67.7% in assay [3]; 61.3% in [4]; 66.7% in assay [5]; 68.6% in assay [6]. Also, the growth in [7] was 57.9%; in [8], 90.9%; in [9], 81.9%; in assay [10], 66.7%; in [11], 39.5%; in [12], 52.6%. Also, the growth in [13] was 78.6%; in [14] it was 62.2%; in assay [15], 56.9%; in [16] it was 37.3%; in assay [17], 51%; in [18], 44.1%. Besides, the growth is 53.9% in [19] and 78.9% in assay [20].
For the compound `CCCCOC(=O)OCc1cc(=O)c(O)co1`, the growth in assay [1] was 113%; in assay [2], 97.4%; in assay [3], 102%; in [4] it was 114%; in assay [5], 113%; in [6], 105%. The growth in assay [7] was 96.3%; in [8], 100%; in [9], 104%; in assay [10], 106%; in [11], 106%; in assay [12] it was 101%. Besides, the growth in assay [13] is 91.5%; in [14], 99%; in [15] it was 99.5%; in assay [16], 99.6%; in assay [17], 104%; in assay [18] it was 99.4%. For the same compound, the figures for the growth in [19] and in [20] were 99.9% and 107%, respectively.
With `CCO/C=N/C1=C(C#N)C(c2ccc(OC)cc2)c2sc3c(F)cccc3c2O1` (stereo not given), the growth in assay [1] was 35.8%; in [2], 15.1%; in [3] it was 60%; in assay [4], 34.6%; in assay [5], 3.81% (active); in [6] it was 44.2%. Moreover, the growth in assay [7] was 16.6%; in [8], -23.7% (active); in assay [9] it was 71.6%; in [10], 22.6%; in assay [11] it was 21.3%; in [12], 7.69% (active). The growth was -8.92% (active) in assay [13]; 24% in assay [14]; 24.7% in assay [15]; 33.3% in [16]; -22.9% (active) in assay [17]; 12.2% in assay [18]. Further, the growth is 32.2% in assay [19] and 60.4% in assay [20].
Take `CC(=O)Nc1nc2ccc(NS(=O)(=O)c3cccc4c(N(C)C)cccc34)cc2[nH]1`: the growth in assay [1] was 87.8%; in assay [2], 20.6%; in [3], 52.3%; in [4], 63.5%; in assay [5], 53.8%; in [6] it was 65.6%. The growth in [7] is 37.3%; in assay [8], 57.9%; in [9], 61.9%; in assay [10], 35.9%; in [11] it was 72.9%; in [12] it was 63%. In addition, the growth in assay [13] was 31%; in [14], 52.3%; in assay [15], 70.2%; in assay [16], 60.2%; in assay [17], 21.5%; in [18], 27.3%. In addition, the growth in assay [19] is 53.6%; in assay [20], 57.9%.
